Assay results taken from PubChem BioAssay (EPA / NIEHS).
Several values for one entry are separate records, joined by “and”; a condition that tells them apart may be missing. Equal entries are not always repeated. Inconclusive results are not listed. Some compounds were tested as several samples or in several runs, with calls that do not always agree. Activity calls are given as the source filed them. Rule for the calls, unless noted: active = hit-call score of the fitted dose curve at least 0.9, where 1 is the maximum; inactive = score below 0.9.

Columns and labels:
[1] = target: human RAR-related Orphan Receptor gamma (RORg), RORC (gene 6097) (UniProt P51449); assay: ATG_RORg_TRANS: Attagene TRANS-FACTORIAL HepG2 Assay for human RAR-related Orphan Receptor gamma (RORg) (AID 2283011; active = hit-call score of the fitted dose curve at least 0.9, where 1 is the maximum;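 for AC50: potency for induction of reporter transcripts above DMSO so activators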)
Outline: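 Readout: reporter transcript induction (RT-PCR, fluorescent primer extension, capillary electrophoresis) after 24 h compound exposure of transiently transfected HepG2 cells carrying a RORg-Gal4 chimera and GAL4-UAS reporters; DMSO served as baseline, with increasing signal fitted.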

[2] = target: Retinoic acid receptor RXR-alpha (Homo sapiens) (UniProt P19793); assay: ATG_RXRa_TRANS: Attagene TRANS-FACTORIAL HepG2 Assay for human Retinoid X Receptor alpha (RXRa) (AID 2283012; active = hit-call score of the fitted dose curve at least 0.9, where 1 is the maximum)
Outline: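 Chimeric NR-GAL4 trans-activation in HepG2, 24 h treatment; reporter transcripts quantified by fluorescence on capillary electrophoresis, analysed for upward change from DMSO.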

[3] = target: human Retinoid X Receptor beta (RXRb), RXRB (gene 6257) (UniProt P28702); assay: ATG_RXRb_TRANS: Attagene TRANS-FACTORIAL HepG2 Assay for human Retinoid X Receptor beta (RXRb) (AID 2283013; active = hit-call score of the fitted dose curve at least 0.9, where 1 is the maximum)
Outline: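 After a 24 h incubation with test chemical, transfected HepG2 cells carrying NR-Gal4 fusions and GAL4-UAS reporter transcription units yield RNA whose reporter cDNA is FAM-labelled, HpaI-cut and sized by capillary electrophoresis; increases over DMSO are scored.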

[4] = target: human Vitamin D Receptor (VDR), VDR (gene 7421) (UniProt P11473); assay: ATG_VDR_TRANS: Attagene TRANS-FACTORIAL HepG2 Assay for human Vitamin D Receptor (VDR) (AID 2283022; active = hit-call score of the fitted dose curve at least 0.9, where 1 is the maximum)
Outline: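 HepG2 cells were transiently transfected with multiple GAL4-UAS reporter units, so signal reflects exogenous chimeric receptor-Gal4 activity. After 24 h compound exposure, reporter mRNA was measured by RT-PCR, fluorescent labelling and capillary electrophoresis, fitted for gain of signal versus DMSO.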

[5] = target: human RAR-related Orphan Receptor beta (RORb), RORB (gene 6096) (UniProt Q92753); assay: ATG_RORb_TRANS: Attagene TRANS-FACTORIAL HepG2 Assay for human RAR-related Orphan Receptor beta (RORb) (AID 2283010; active = hit-call score of the fitted dose curve at least 0.9, where 1 is the maximum)
Outline: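 Multiplexed transcription-factor reporter assay: HepG2 cells transiently carrying NR-Gal4/GAL4-UAS constructs, 24 h treatment, mRNA quantified by RT-PCR plus capillary electrophoresis fluorescence; activity scored as induction over DMSO.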

[6] = target: human Thyroid Receptor alpha (THRa1), THRA (gene 7067) (UniProt P10827); assay: ATG_THRa1_TRANS: Attagene TRANS-FACTORIAL HepG2 Assay for human Thyroid Receptor alpha (THRa1) (AID 2283014; active = hit-call score of the fitted dose curve at least 0.9, where 1 is the maximum)
Outline: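 HepG2 cells transiently transfected with multiplexed GAL4-UAS reporter units for exogenous chimeric THRa1-Gal4; reporter mRNA measured 24 h after dosing by RT-PCR, 6-FAM labelling, HpaI digestion and capillary electrophoresis. Gain-of-signal fitted versus DMSO baseline.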

[7] = read-out: Interleukin-1 alpha (IL1a), IL1A (gene 3552); assay: BSK_BE3C_IL1a: BioMAP Diversity Plus: BE3C Assay for Interleukin-1 alpha (IL1a) Biomarker Activity (AID 2283016); settings: primary human bronchial epithelial cells; actives raise or lower the signal
Outline: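 Measured in human lung primary bronchial epithelial cells: IL-1a by ELISA at 24 h after dosing, with bidirectional fitting against DMSO.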

[8] = read-out: Monocyte Chemoattractant Protein-1 (MCP1), CCL2 (gene 6347); assay: BSK_4H_MCP1: BioMAP Diversity Plus: 4H Assay for Monocyte Chemoattractant Protein-1 (MCP1) Biomarker Activity (AID 2283018); settings: primary human endothelial cells (HUVEC); actives raise or lower the signal
Outline: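 Primary human umbilical vein endothelium is exposed to chemical for 24 h before MCP-1 is assayed by ELISA. Concentration-response fitted bidirectionally relative to DMSO.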

[9] = read-out: Human Leukocyte Antigen - DR isotype (HLADR), HLA-DRA (gene 3122); assay: BSK_3C_HLADR: BioMAP Diversity Plus: 3C Assay for Human Leukocyte Antigen - DR isotype (HLADR) Biomarker Activity (AID 2283019); settings: primary human endothelial cells (HUVEC); actives raise or lower the signal
Outline: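 Primary human umbilical vein endothelial cells (3C system) were dosed with compound and cell-surface HLA-DR was quantified by ELISA at 24 h. Activity was fitted bidirectionally against DMSO as negative control and baseline.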

[10] = read-out: Interleukin-8 (IL8), CXCL8 (gene 3576); assay: BSK_3C_IL8: BioMAP Diversity Plus: 3C Assay for Interleukin-8 (IL8) Biomarker Activity (AID 2283020); settings: primary human endothelial cells (HUVEC); actives raise or lower the signal
Outline: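 Using DMSO-treated wells as the baseline, bidirectional curve fitting was applied to ELISA-measured IL-8 from human umbilical vein endothelial cultures sampled 24 h after compound addition.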

[11] = read-out: Monokine induced gamma interferon (MIG), CXCL9 (gene 4283); assay: BSK_3C_MIG: BioMAP Diversity Plus: 3C Assay for Monokine induced gamma interferon (MIG) Biomarker Activity (AID 2283021); settings: primary human endothelial cells (HUVEC); actives raise or lower the signal;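 for AC50: MIG protein level measured by immunoassay in the treated endothelial cultures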
Outline: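 ELISA-measured MIG in dosed HUVEC 3C cultures at 24 h, analysed by bidirectional fitting with DMSO defining baseline activity.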

[12] = BSK_3C_SRB: Viability Assessment in the BioMAP Diversity Plus: 3C Assay (AID 2283023); settings: primary human endothelial cells (HUVEC);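 note: fitted both ways against DMSO so a hit may be signal rise or drop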
Outline: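 Primary human umbilical vein endothelial cells in the 3C system were read 24 h after compound dosing. Total protein was stained with 0.1% sulforhodamine B after 10% TCA fixation and read at 560 nm, with bidirectional fitting against DMSO as baseline.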

[13] = read-out: Matrix Metallopeptidase 1 (MMP1), MMP1 (gene 4312); assay: BSK_BE3C_MMP1: BioMAP Diversity Plus: BE3C Assay for Matrix Metallopeptidase 1 (MMP1) Biomarker Activity (AID 2283024); settings: primary human bronchial epithelial cells; actives raise or lower the signal
Outline: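 In this multiplexed primary-cell system, human bronchial epithelium received chemicals for 24 h before an ELISA for MMP1. Values reflect bidirectional fits normalised to the DMSO baseline.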

[14] = read-out: Pselectin, SELP (gene 6403); assay: BSK_4H_Pselectin: BioMAP Diversity Plus: 4H Assay for Pselectin Biomarker Activity (AID 2283026); settings: primary human endothelial cells (HUVEC); actives raise or lower the signal
Outline: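 Bidirectional fits against DMSO gave the endpoint. Cells: primary human umbilical vein endothelium, chemical-treated for 24 h before ELISA detection of P-selectin.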

[15] = BSK_4H_SRB: Viability Assessment in the BioMAP Diversity Plus: 4H Assay (AID 2283027); settings: primary human endothelial cells (HUVEC);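 note: cells exposed to compound for 24 h before staining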;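 for AC50: curves fitted both ways versus DMSO so AC50 may be loss or gain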
Outline: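 Cytotoxicity readout: sulforhodamine B (0.1%) staining of total protein after 10% TCA fixation, measured at 560 nm in human umbilical vein endothelium at 24 h. DMSO set the baseline; fitting was bidirectional.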

[16] = BSK_BE3C_SRB: Viability Assessment in the BioMAP Diversity Plus: BE3C Assay (AID 2283028); settings: primary human bronchial epithelial cells;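 for AC50: fitted both ways so AC50 may mark signal gain or loss versus DMSO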
Outline: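 Human primary bronchial epithelial cells were exposed to test chemicals for 24 h. Total protein in parallel cultures was then measured by staining with 0.1% sulforhodamine B after 10% TCA fixation, with absorbance read at 560 nm. Activity was fitted bidirectionally against DMSO.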

[17] = read-out: Thrombomodulin, THBD (gene 7056); assay: BSK_3C_Thrombomodulin: BioMAP Diversity Plus: 3C Assay for Thrombomodulin Biomarker Activity (AID 2283029); settings: primary human endothelial cells (HUVEC); actives raise or lower the signal
Outline: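 In a multiplexed primary-cell system, human umbilical vein endothelium received chemical and was assayed 24 h later for thrombomodulin by ELISA. Parallel cultures were SRB-stained (0.1% SRB after 10% TCA fixation, read at 560 nm) to flag cytotoxicity.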

[18] = read-out: E-selectin (Homo sapiens) (UniProt P16581); assay: BSK_3C_Eselectin: BioMAP Diversity Plus: 3C Assay for Eselectin Biomarker Activity (AID 2283015); settings: primary human endothelial cells (HUVEC); actives raise or lower the signal
Outline: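 Primary human umbilical vein endothelial cells (3C system) were dosed with chemical and cell-surface E-selectin measured by ELISA 24 h later. Bidirectional curve fitting used DMSO as negative control and baseline.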

[19] = read-out: Monocyte Chemoattractant Protein-1 (MCP1), CCL2 (gene 6347); assay: BSK_3C_MCP1: BioMAP Diversity Plus: 3C Assay for Monocyte Chemoattractant Protein-1 (MCP1) Biomarker Activity (AID 2283017); settings: primary human endothelial cells (HUVEC); actives raise or lower the signal
Outline: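 Primary human umbilical vein endothelial cells (3C system) were exposed to test chemical for 24 h, after which MCP-1 was quantified by ELISA. Activity was fitted bidirectionally against DMSO as negative control and baseline.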

[20] = BSK_3C_Vis: BioMAP Diversity Plus: 3C Assay for Morphology Visualization (AID 2283025); settings: primary human endothelial cells (HUVEC);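 note: light microscopy image of cell morphology used as background control; fitted both ways so gain or loss versus DMSO counts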
Outline: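 Light-microscopy morphology readout, 24 h exposure, human primary umbilical vein endothelium; analysed relative to DMSO with bidirectional fitting.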

Measured: AC50

Sequence of human RAR-related Orphan Receptor gamma (RORg), RORC (gene 6097) (P51449 whole entry, looked up, the tested form may be a part): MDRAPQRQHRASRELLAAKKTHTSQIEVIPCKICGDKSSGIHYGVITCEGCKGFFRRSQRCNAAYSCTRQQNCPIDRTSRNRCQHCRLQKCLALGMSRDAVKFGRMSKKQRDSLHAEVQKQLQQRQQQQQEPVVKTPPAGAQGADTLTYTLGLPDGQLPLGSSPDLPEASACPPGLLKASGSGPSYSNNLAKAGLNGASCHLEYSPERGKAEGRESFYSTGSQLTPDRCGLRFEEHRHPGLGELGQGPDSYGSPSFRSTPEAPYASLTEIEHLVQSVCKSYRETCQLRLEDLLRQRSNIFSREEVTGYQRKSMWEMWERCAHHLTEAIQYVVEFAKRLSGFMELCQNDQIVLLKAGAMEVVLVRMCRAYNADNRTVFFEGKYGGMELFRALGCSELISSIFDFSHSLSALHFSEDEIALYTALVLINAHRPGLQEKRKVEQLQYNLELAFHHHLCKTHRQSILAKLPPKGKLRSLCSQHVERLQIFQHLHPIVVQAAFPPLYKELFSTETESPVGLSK
Sequence of human Thyroid Receptor alpha (THRa1), THRA (gene 7067) (P10827 whole entry, looked up, the tested form may be a part): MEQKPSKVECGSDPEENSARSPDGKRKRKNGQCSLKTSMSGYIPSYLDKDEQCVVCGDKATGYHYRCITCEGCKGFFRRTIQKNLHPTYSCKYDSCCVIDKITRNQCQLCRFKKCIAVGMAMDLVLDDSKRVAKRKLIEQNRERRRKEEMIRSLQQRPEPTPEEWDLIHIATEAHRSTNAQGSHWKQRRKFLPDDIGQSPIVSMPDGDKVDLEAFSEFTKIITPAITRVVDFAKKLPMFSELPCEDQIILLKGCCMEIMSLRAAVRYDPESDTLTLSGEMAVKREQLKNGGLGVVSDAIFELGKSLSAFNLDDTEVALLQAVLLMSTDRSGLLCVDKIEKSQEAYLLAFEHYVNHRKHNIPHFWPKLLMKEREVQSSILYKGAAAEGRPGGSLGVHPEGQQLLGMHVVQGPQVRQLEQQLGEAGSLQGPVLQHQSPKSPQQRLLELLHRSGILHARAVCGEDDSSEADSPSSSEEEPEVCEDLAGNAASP
Sequence of Retinoic acid receptor RXR-alpha (Homo sapiens) (P19793 whole entry, looked up, the tested form may be a part): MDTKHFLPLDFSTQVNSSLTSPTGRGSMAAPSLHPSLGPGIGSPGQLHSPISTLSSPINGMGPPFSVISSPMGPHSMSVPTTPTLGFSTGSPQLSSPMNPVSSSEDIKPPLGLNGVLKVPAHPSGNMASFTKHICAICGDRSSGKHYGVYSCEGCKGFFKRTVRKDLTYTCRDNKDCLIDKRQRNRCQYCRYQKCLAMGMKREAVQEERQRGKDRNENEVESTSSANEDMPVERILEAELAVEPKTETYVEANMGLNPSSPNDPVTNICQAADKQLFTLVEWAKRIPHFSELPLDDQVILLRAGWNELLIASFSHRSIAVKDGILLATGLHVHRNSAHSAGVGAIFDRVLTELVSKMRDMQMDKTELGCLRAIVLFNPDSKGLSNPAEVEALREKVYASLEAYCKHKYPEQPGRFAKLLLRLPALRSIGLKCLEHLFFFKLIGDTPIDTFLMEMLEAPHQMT
Sequence of human Retinoid X Receptor beta (RXRb), RXRB (gene 6257) (P28702 whole entry, looked up, the tested form may be a part): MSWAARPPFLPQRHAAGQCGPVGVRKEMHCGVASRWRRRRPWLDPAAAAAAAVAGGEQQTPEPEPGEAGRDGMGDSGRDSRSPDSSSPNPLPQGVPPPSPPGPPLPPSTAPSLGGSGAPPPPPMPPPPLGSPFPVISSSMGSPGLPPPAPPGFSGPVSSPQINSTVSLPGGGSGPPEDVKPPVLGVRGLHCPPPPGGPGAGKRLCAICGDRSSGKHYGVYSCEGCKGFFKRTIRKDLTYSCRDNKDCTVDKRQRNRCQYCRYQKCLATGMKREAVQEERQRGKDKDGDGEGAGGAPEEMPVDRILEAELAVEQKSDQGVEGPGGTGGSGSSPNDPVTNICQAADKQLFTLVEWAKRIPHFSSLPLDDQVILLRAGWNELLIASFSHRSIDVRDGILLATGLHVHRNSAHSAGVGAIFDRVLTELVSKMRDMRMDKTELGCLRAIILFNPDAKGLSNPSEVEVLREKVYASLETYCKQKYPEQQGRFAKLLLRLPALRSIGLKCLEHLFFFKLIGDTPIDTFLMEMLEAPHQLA
Sequence of human Vitamin D Receptor (VDR), VDR (gene 7421) (P11473 whole entry, looked up, the tested form may be a part): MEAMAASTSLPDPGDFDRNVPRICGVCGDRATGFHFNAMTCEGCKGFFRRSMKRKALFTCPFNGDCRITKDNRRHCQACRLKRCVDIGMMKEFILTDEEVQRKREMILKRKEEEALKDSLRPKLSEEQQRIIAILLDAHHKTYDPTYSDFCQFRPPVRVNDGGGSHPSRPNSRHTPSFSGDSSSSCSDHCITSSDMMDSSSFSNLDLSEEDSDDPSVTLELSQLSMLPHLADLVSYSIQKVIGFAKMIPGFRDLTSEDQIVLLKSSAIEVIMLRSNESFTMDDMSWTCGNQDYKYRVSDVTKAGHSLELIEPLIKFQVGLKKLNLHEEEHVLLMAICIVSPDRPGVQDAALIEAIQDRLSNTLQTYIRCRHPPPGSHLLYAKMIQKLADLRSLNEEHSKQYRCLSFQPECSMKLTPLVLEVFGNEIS
Sequence of E-selectin (Homo sapiens) (P16581 whole entry, looked up): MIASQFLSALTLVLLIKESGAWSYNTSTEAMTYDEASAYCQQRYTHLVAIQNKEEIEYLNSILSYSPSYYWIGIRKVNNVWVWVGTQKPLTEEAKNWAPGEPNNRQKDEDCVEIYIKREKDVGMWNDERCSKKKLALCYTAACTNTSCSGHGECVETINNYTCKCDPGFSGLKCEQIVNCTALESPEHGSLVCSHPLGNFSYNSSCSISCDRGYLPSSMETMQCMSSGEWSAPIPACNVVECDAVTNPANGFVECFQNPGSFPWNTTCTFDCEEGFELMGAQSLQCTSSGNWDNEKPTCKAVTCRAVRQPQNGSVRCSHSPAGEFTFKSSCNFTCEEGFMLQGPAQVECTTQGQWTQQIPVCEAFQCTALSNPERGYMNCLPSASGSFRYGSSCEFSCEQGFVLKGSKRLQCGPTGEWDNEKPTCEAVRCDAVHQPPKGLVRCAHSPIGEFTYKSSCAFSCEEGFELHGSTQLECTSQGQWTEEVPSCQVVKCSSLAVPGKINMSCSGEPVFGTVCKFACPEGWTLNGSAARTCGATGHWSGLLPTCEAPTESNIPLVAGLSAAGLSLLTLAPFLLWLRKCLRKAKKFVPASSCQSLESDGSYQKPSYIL
Sequence of human RAR-related Orphan Receptor beta (RORb), RORB (gene 6096) (Q92753 whole entry, looked up, the tested form may be a part): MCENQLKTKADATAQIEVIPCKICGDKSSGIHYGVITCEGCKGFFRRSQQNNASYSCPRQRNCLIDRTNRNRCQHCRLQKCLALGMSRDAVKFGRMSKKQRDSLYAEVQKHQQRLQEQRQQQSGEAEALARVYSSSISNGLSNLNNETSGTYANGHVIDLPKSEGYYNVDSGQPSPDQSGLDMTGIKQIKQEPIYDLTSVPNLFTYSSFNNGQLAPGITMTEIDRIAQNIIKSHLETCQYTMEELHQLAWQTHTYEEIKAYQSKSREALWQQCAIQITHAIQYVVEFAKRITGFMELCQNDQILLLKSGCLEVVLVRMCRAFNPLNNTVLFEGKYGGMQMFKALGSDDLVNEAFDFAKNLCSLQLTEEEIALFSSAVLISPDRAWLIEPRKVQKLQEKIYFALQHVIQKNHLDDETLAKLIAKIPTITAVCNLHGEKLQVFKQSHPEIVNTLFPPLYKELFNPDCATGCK

CCCCCCS
active: [3] 100 µM
inactive: [1] | [2] | [4]

O=C(O)C(F)(F)C(F)(F)F
not listed: [1] | [3] | [18] | [19] | [20]
inactive: all other assays above

Cc1ccc(S(=O)(=O)NCl)cc1
inactive: [1] | [2] | [6]

CC/C=C\CCOC(=O)c1ccccc1
inactive: [2] | [3]

OCC(F)(F)C(F)(F)C(F)(F)F
not listed: [1] | [4] | [5] | [16] | [20]
inactive: all other assays above

CCCCCCOC(=O)c1ccccc1O
active: [18] 38.5 µM and 46.9 µM | [19] 41.9 µM and 38 µM | [8] 33.5 µM and 34.3 µM | [9] 37.4 µM and 43.7 µM | [10] 41.7 µM and 44.8 µM | [11] 41.2 µM and 40.8 µM | [12] 39.5 µM and 43.2 µM | [14] 40.7 µM and 41.9 µM | [15] 44.2 µM and 42.6 µM
inactive: [1] | [7] | [4] | [13] | [17]

FC(F)(I)C(F)(F)C(F)(F)C(F)(F)I
active: [18] 49 µM and 50.6 µM and 53.6 µM | [7] 47.5 µM and 46 µM and 45 µM | [8] 45.6 µM and 19.3 µM | [9] 50.2 µM and 46.5 µM and 59 µM | [10] 46.1 µM and 53.1 µM and 53.3 µM | [11] 52.8 µM and 46.1 µM and 55.3 µM | [12] 55 µM and 51 µM and 51.9 µM | [13] 44 µM and 50.6 µM and 22.7 µM | [14] 47.9 µM and 30 µM and 44.7 µM | [15] 56.2 µM and 42.7 µM and 50.5 µM | [16] 50.1 µM and 43.1 µM and 44.2 µM
inactive: [1] | [3] | [8]

OCC(F)(F)C(F)(F)C(F)(F)C(F)F
not listed: [3] | [5] | [6] | [16] | [18] | [19] | [20]
inactive: all other assays above

O=C(O)C(F)(F)C(F)(F)C(F)(F)F
not listed: [3] | [5] | [17] | [20]
inactive: all other assays above

O=C(O)C(F)(F)C(F)(F)C(F)(F)C(F)(F)C(F)(F)C(F)(F)C(F)(F)C(F)(F)C(F)(F)C(F)F
inactive: [6] | [8] | [9] | [10] | [11] | [13] | [14]
active: [1] 50 µM | [3] 66 µM | [7] 17.8 µM and 14.6 µM | [8] 30 µM | [9] 37.5 µM | [12] 47.3 µM and 49.5 µM | [15] 48.6 µM and 45.8 µM | [16] 21 µM and 20.7 µM

C#C[C@]1(O)CC[C@H]2[C@@H]3CCc4cc(OC)ccc4[C@H]3CC[C@@]21C
active: [7] 998 nM | [9] 31.2 µM | [10] 3.97 µM | [20] 37.5 µM
not listed: [1] | [5] | [16]
inactive: all other assays above

CC(Cc1ccc(O)c(O)c1)C(C)Cc1ccc(O)c(O)c1 (configuration not stated)
inactive: [1] | [2] | [4]

CC(C)=CCCC(C)CCOC(=O)C(C)C (configuration not stated)
inactive: [1] | [3] | [6] | [4]

OCCCC(F)(F)C(F)(F)C(F)(F)C(F)(F)C(F)(F)C(F)(F)C(F)(F)F
inactive: [2] | [4] | [14]
active: [2] 42.3 µM | [3] 6.49 µM and 7.94 µM | [7] 44.1 µM and 47.9 µM | [8] 45.7 µM and 45.1 µM | [9] 44.1 µM and 36.1 µM | [10] 44.9 µM and 47.6 µM | [11] 49.2 µM and 43.7 µM | [12] 32.6 µM and 45.2 µM | [13] 49.7 µM and 48.3 µM | [14] 41.8 µM | [15] 49.4 µM and 48.3 µM

FC(F)(F)C(F)(F)CNCC(F)(F)C(F)(F)F
inactive: [2] | [3] | [6] | [18] | [7] | [8] | [9] | [10] | [11] | [4] | [12] | [13] | [14] | [15] | [16]
active: [10] 30 µM

Cc1cc(C)cc(O)c1
inactive: [2] | [3] | [6]

FC(F)(F)C(F)(F)C(F)(F)C(F)(F)C(F)(F)C(F)(F)C(F)(F)I
not listed: [2] | [4] | [5] | [6] | [16] | [19] | [20]
inactive: all other assays above

CC(C)(C)C(=O)CC(=O)C(F)(F)C(F)(F)C(F)(F)F
inactive: [1] | [3] | [7] | [19] | [8] | [9] | [10] | [11] | [4] | [12] | [13] | [14] | [15]
active: [9] 30 µM | [12] 48.3 µM | [14] 5.95 µM
